Data from the supplement of paper PMC10646978.
± gives the standard deviation.

Experiments:
Details in all cases: modulator concentration 10 µM
[1] = system: RAW-Dual (murine macrophage reporter line); experiment: NF-kB reporter (SEAP) activity fold change vs agonist alone; higher = enhanced NF-kB activity
How it was run: (§1)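 In 384-well plates holding 50 000 RAW-Dual murine macrophage reporter cells per well, compound at 10 μM final was pre-incubated for 1 hour at 37 °C, after which a PRR agonist was added overnight. Supernatant SEAP read with QUANTI-Blue at 620 nm absorbance reported NF-κB, and Lucia luciferase read with QUANTI-Luc luminescence reported IRF. Fold change values come from dividing each reporter signal by the mean of agonist-only control wells on the same plate, averaged over replicate plates with propagated errors.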

[2] = system: RAW-Dual (murine macrophage reporter line); experiment: IRF reporter (Lucia luciferase) activity fold change vs agonist alone; higher = enhanced IRF activity
How it was run: as §1

[3] = system: RAW-Dual (murine macrophage reporter line); experiment: viability score (confluency relative to resting cells, overnight) (fraction); higher = more viable, active = viable (0.7 or more)
How it was run: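 In 384-well plates, RAW-Dual macrophages received compound at a final 10 μM overnight. Two confluency masks were then made with IncuCyte software from IncuCyte images of all imaged wells. The viability score is defined as confluency relative to resting cells. Passing the cutoff required both masks to lie above 70% of resting cells.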

[4] = agonist: CpG ODN 1826 0.5 ug/mL

| Structure (SMILES) | NF-kB reporter [1, 4] | NF-kB reporter ([1]; agonist: LPS 0.1 ug/mL) | NF-kB reporter ([1]; agonist: MPLA […]) | IRF reporter ([2]; agonist: 3'3'-cGAMP 10 ug/mL) | IRF reporter ([2]; agonist: LPS 0.1 ug/mL) | IRF reporter ([2]; agonist: MPLA […]) | viability score [3] |
| --- | --- | --- | --- | --- | --- | --- | --- |
| C=CCc1ccc(O)c(OC)c1 | 1.05 ± 0.29 | 0.913 ± 0.095 | 1.14 ± 0.097 | 0.524 ± 0.019 | 1.05 ± 0.14 | 1.01 ± 0.12 | 0.659 (inactive) |
| Cc1ccc(NC(=O)CSc2nc3ccccc3[nH]2)cc1.Cl | 1.28 ± 0.37 | 1.15 ± 0.1 | 1.02 ± 0.068 | 0.764 ± 0.036 | 1.19 ± 0.13 | 1.42 ± 0.16 | 0.388 (inactive) |
| Cc1ccccc1CC(CC(=O)O)C(=O)O (stereo not drawn) | 1.1 ± 0.089 | 0.979 ± 0.12 | 0.93 ± 0.094 | 1.03 ± 0.048 | 1.21 ± 0.12 | 1.3 ± 0.19 | 1.03 (active) |
| CC(=O)ON=C1C(C)=C(C#N)C2C1C2(C)C (stereo not drawn) | 1.2 ± 0.096 | 1.01 ± 0.26 | 0.874 ± 0.32 | 0.718 ± 0.18 | 0.871 ± 0.25 | 0.857 ± 0.33 | 1.01 (active) |
| Cc1ccc(N2C(=O)C(=CC3CC=CCC3)SC2=S)cc1 (stereo not drawn) | 0.652 ± 0.054 | 0.835 ± 0.039 | 0.817 ± 0.076 | 0.397 ± 0.022 | 1.04 ± 0.075 | 0.963 ± 0.1 | 0.973 (active) |
| CC1=NN(c2ccc(S(N)(=O)=O)cc2)C(=O)C1=Cc1ccc(C)s1 | 1.09 ± 0.074 | 1.08 ± 0.072 | 1.33 ± 0.14 | 0.868 ± 0.033 | 1.86 ± 0.15 | 1.54 ± 0.14 | 0.981 (active) |
| Cl.O=C(O)/C=C/c1ccc(Cn2ccnc2)cc1 | 1.43 ± 0.19 | 1.32 ± 0.25 | 0.979 ± 0.069 | 0.909 ± 0.028 | 1.34 ± 0.23 | 0.87 ± 0.096 | 0.988 (active) |
| COc1ccc(C2Nc3ccccc3-c3nnc(SCc4ccc(C)cc4)nc3O2)cc1C (stereo not drawn) | 0.964 ± 0.079 | 1.07 ± 0.086 | 0.919 ± 0.04 | 0.961 ± 0.13 | 0.992 ± 0.041 | 1.06 ± 0.15 | 1 (active) |
| COC(=O)C1=COC(OC2OC(CO)C(O)C(O)C2O)C2C1CC(O)C2C (stereo not drawn) | 1.04 ± 0.081 | 0.974 ± 0.099 | 0.994 ± 0.033 | 0.976 ± 0.063 | 0.946 ± 0.13 | 0.951 ± 0.24 | 0.998 (active) |
| Cc1ccc(S(=O)(=O)NC(=O)NN2CC3CCCC3C2)cc1 (stereo not drawn) | 1.22 ± 0.17 | 1.17 ± 0.48 | 0.973 ± 0.061 | 0.901 ± 0.082 | 1.23 ± 0.46 | 1.14 ± 0.088 | 0.987 (active) |
| Clc1cccc(C=Nc2ccc(N=Cc3cccc(Cl)c3Cl)cc2)c1Cl | 0.979 ± 0.081 | 1.08 ± 0.07 | 1 ± 0.04 | 0.815 ± 0.059 | 1.05 ± 0.056 | 1.09 ± 0.12 | 1 (active) |
| Cc1noc(C)c1CCC(=O)N1CCCC(c2nnc(C(F)(F)F)o2)C1 (stereo not drawn) | 0.991 ± 0.12 | 1.06 ± 0.087 | 0.923 ± 0.042 | 0.988 ± 0.082 | 1.12 ± 0.1 | 1.02 ± 0.077 | 1.01 (active) |
| O=C(NCCSC1CCOCC1)c1ccc(Cl)s1 | 1.21 ± 0.069 | 0.992 ± 0.1 | 1.02 ± 0.036 | 0.898 ± 0.055 | 1.03 ± 0.054 | 1.13 ± 0.14 | 1 (active) |
| CCOC(=O)C1C(=O)C=C(C)C(C(=O)OCC)C1c1ccc(Br)cc1 (stereo not drawn) | 1.05 ± 0.083 | 1.01 ± 0.093 | 1.06 ± 0.07 | 1.17 ± 0.047 | 1.3 ± 0.17 | 1.25 ± 0.19 | 1 (active) |
| Cc1nc(N(C)C)nc(C)c1NC(=O)CC(C)C | 0.95 ± 0.066 | 0.92 ± 0.075 | 0.837 ± 0.089 | 1.1 ± 0.055 | 0.967 ± 0.1 | 0.897 ± 0.39 | 1.01 (active) |
| COC(=O)/C=C/C(=O)OC | 1.2 ± 0.17 | 1.06 ± 0.17 | 1.01 ± 0.064 | 0.61 ± 0.019 | 1.19 ± 0.28 | 1.09 ± 0.12 | 1 (active) |
| C=CCN1CCCC1CNC(=O)c1cc2nn[nH]c2cc1OC.Cl (stereo not drawn) | 0.987 ± 0.2 | 1.05 ± 0.16 | 0.962 ± 0.14 | 0.917 ± 0.045 | 1.3 ± 0.31 | 0.93 ± 0.07 | 0.999 (active) |
| O=c1[nH]c(NN=Cc2c3ccccc3cc3ccccc23)nc2ccccc12 | 0.919 ± 0.085 | 1.03 ± 0.061 | 0.971 ± 0.066 | 0.935 ± 0.048 | 1.82 ± 0.16 | 1.23 ± 0.19 | 0.999 (active) |
| CC(C)(C)c1ccc(=O)n(CC2CN(S(C)(=O)=O)C2)n1 | 0.983 ± 0.097 | 1.13 ± 0.095 | 0.918 ± 0.092 | 1.02 ± 0.058 | 1.15 ± 0.1 | 1.1 ± 0.34 | 1.01 (active) |
| O=C(O)C=Cc1ccc2c(c1)OCCO2 | 1 ± 0.077 | 0.902 ± 0.075 | 1.14 ± 0.12 | 1.07 ± 0.059 | 1.35 ± 0.2 | 1.47 ± 0.33 | 1.02 (active) |
| CCOC(=O)C1=C(C)NC(C)=C(C(=O)OCC)C1c1ccc(Cl)c(Cl)c1 | 0.693 ± 0.23 | 0.996 ± 0.078 | 0.832 ± 0.079 | 1.05 ± 0.045 | 1.19 ± 0.19 | 1.37 ± 0.29 | 0.998 (active) |
| Cc1cc(C)c(S(=O)(=O)N2CCN(C(=O)N(C)C)CC2)c(C)c1 | 1.83 ± 0.4 | 1.21 ± 0.24 | 2.12 ± 0.63 | 0.505 ± 0.32 | 0.802 ± 0.48 | 0.738 ± 0.31 | 0.564 (inactive) |
| CCn1cc(C(=O)O)c(=O)c2cc(F)c(N3CCN(C)CC3)cc21.CS(=O)(=O)O.O.O | 0.788 ± 0.11 | 1.13 ± 0.13 | 0.897 ± 0.05 | 0.863 ± 0.026 | 1.37 ± 0.12 | 1.07 ± 0.16 | 0.991 (active) |
| CCCCCc1ccc(-c2ccc(-c3noc(-c4ccc(CCCC)cc4)n3)cc2)cc1 | 0.969 ± 0.08 | 0.97 ± 0.07 | 0.914 ± 0.086 | 0.94 ± 0.067 | 1.32 ± 0.25 | 1.45 ± 0.31 | 1.01 (active) |
